mHTT-CaM PPI inh: mutant huntingtin-calmodulin interaction inhibitors – biochemical, AlphaScreen, primary screen; P42858; AlphaScreen His-mHTT/GST-CaM binding, luminescence; inhibition, % at 15 µM; actives 3.6% (n = 190,000); AID 1671202, 2021;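 also: 0% = both proteins with DMSO and 100% = one protein alone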
Target sequence (P42858 whole entry, looked up, stated change not applied): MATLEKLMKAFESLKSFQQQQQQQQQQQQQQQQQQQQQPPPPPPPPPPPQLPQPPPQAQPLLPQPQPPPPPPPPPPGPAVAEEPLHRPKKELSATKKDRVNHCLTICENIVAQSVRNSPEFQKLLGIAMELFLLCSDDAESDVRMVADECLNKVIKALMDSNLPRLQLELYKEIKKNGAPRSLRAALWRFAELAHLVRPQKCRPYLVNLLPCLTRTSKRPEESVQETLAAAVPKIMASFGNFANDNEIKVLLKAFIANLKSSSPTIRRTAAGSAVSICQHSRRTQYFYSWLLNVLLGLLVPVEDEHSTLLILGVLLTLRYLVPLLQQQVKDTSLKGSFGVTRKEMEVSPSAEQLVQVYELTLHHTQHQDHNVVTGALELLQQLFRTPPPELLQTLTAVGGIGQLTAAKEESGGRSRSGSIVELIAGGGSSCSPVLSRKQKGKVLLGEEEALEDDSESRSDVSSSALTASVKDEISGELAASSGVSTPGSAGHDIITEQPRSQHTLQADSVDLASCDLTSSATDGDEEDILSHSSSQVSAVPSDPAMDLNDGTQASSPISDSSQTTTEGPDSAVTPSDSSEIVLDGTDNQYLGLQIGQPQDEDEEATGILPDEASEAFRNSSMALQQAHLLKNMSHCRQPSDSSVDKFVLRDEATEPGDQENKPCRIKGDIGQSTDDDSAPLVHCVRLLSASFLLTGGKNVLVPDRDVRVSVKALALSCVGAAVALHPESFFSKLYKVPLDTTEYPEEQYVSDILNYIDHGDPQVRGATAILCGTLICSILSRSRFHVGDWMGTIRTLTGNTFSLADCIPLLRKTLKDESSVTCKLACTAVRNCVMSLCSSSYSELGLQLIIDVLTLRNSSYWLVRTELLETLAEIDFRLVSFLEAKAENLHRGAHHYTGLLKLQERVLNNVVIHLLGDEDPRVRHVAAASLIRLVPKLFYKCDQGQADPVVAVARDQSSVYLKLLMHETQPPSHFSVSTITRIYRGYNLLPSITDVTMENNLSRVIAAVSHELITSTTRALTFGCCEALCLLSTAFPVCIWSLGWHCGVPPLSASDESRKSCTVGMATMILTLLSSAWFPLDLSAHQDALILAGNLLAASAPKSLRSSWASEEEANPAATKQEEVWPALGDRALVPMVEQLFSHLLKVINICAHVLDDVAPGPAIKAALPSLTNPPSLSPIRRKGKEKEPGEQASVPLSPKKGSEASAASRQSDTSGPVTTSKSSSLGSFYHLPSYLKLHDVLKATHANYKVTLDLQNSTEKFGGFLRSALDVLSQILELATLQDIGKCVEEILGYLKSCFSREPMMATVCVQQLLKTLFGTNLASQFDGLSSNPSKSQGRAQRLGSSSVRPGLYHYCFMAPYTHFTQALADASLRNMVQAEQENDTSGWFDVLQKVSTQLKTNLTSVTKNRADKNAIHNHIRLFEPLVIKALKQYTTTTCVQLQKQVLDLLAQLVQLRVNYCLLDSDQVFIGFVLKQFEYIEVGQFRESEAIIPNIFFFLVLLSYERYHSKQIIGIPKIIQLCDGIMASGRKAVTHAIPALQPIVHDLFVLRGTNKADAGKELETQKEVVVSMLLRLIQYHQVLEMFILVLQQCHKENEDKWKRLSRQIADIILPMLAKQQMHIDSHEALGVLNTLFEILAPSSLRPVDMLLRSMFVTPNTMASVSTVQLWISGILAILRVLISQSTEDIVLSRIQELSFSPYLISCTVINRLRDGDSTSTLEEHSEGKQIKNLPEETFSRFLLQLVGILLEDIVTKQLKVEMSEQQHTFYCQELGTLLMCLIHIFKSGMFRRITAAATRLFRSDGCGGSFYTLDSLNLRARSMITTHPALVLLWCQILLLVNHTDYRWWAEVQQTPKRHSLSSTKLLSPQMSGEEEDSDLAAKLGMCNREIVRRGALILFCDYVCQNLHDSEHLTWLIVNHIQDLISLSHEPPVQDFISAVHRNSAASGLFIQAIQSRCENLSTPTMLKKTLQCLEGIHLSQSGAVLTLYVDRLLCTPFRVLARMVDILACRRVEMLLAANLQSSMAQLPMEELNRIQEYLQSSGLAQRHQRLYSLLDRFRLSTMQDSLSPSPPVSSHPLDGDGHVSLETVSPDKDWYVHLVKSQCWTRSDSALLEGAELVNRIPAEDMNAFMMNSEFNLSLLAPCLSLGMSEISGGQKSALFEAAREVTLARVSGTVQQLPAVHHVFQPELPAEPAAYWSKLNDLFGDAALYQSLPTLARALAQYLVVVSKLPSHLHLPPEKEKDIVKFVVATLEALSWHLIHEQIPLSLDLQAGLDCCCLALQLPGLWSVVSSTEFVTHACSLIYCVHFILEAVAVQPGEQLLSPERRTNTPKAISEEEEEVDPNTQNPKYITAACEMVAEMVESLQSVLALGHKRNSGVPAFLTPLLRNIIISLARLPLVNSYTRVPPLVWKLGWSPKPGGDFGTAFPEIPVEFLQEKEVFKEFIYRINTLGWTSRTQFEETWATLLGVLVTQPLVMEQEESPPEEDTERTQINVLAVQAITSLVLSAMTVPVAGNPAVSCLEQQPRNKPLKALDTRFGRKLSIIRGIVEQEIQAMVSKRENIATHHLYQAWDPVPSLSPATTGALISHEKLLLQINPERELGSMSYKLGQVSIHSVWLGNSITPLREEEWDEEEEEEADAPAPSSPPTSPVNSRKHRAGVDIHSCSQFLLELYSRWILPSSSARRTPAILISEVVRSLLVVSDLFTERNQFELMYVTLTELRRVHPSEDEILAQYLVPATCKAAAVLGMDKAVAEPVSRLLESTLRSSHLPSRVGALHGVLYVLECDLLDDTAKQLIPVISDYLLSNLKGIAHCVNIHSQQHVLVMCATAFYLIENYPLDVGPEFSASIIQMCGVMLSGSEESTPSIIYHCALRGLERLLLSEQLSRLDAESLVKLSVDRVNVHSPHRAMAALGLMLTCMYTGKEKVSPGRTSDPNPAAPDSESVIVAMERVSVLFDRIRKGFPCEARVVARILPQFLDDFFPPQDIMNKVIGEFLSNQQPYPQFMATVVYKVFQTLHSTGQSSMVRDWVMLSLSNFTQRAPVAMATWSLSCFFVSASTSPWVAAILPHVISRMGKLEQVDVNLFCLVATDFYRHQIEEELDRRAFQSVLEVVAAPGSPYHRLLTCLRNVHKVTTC
Pf apPOL block: Pf-apPOL inhibitors, biochemical, fluorescence. Plasmodium falciparum apicoplast DNA polymerase (apPOL). Recombinant Pf-apPOL, molecular beacon fluorescence, 1.5 h. inhibition, % at 10 µM. actives 0.25% (n = 210,000). AID 1794808, 2022
Active calls of the source: *; x = no result given. A selection: hits, their analogues and other compounds. The true share with any hit is near 3.6%. Rule as the data show it: active = inhibition above about 50%; inactive = the rest.

SMILES	mHTT-CaM PPI inh	Pf apPOL block
CCC(=O)N1CCc2c(c(C(=O)NCc3ccccc3)nn2C)C1	-6.0	-4.9
CCOc1cccc(CNC(=O)C2CCN(c3cncnc3N(C)C)CC2)c1	8.8	-6.8
CCn1cnc2ccc(-c3noc(-c4ccccc4)n3)cc21	28.1	-18.8
c1ccc(C2CCC(NCCc3c[nH]c4ccccc34)CC2)cc1 (stereo not drawn)	77.1*	-4.0
FC(F)(F)c1ccc(CSc2c[nH]c3ccccc23)cc1	87.0*	-8.1
CC(=O)Nc1ccc(N2C(=O)CC(NCCc3ccccn3)C2=O)cc1 (stereo not drawn)	54.0*	-14.9
CC(C)(C)CC(C)(C)N=C1Nc2ccc(Cl)cc2N[C@]12C[C@H]1CCCC(=O)N3CC[C@@H](C2)[C@@H]13	72.6*	-2.4
CC(=O)NCC(=O)N(C)C(C(=O)Nc1ccc2c(c1)OCO2)c1ccccc1 (stereo not drawn)	5.0	-2.0
Cc1ccc(S(=O)(=O)Nc2ccc3oc4ccccc4c3c2)cc1[N+](=O)[O-]	97.0*	-2.4
CCOc1ccc(C2Oc3c(cc(Br)cc3OC)C=C2[N+](=O)[O-])cc1OC (stereo not drawn)	38.0	-9.1
O=C(c1cccnc1)N1CCC(c2nc(C3CC3)n[nH]2)CC1	-4.7	-6.1
COCCNC(=O)c1ccccc1N(Cc1ccccc1)S(=O)(=O)c1ccccc1	8.8	7.1
C(=Nc1c2ccccc2nc2ccccc12)c1cccc2c1OCOC2	-2.5	x
CN1CCN(C(=O)C2COC3(CCCCC3)N2C(=O)c2cccc(F)c2)CC1 (stereo not drawn)	-9.0	-3.3
Cc1ncc2n1CCN(C(=O)Nc1ccccc1)C2	4.0	1.5
c1cc2c(cc1CN1CCc3nc(Nc4ccc5c(c4)OCCO5)ncc3C1)OCCO2	70.8*	-0.8
COCOCCn1cc(CN2CCS(=O)(=O)N(Cc3ccc(-c4ccc(Cl)cc4)cc3)C(C(C)C)C2=O)nn1 (stereo not drawn)	41.8	-29.1
CCC(=O)Nc1nc(-c2ccc(F)cc2)cs1	-6.5	-6.0
Clc1ccc(CN2CCCN(Cc3ccc(Cl)cc3)C2c2cccnc2)cc1	x	1.8
CC1(C)CC(=O)C2=C(C1)OC(N)=C(C#N)C2c1ccc(Br)cc1 (stereo not drawn)	4.2	-5.3
O=C(CSc1ccc(F)cc1)Nc1ccc2c(c1)N(C(=O)c1ccco1)CC2	3.1	-19.1
COC(=O)C12CC3CC(CC(NC(=O)c4ccc(=O)oc4)(C3)C1)C2	14.3	66.1*
O=S(=O)(NC1CCCC1)c1ccc2nc(-c3ccccc3)[nH]c2c1	16.0	-5.3
C#CC(C=CC)OC(=O)c1ccccc1C(=O)O (stereo not drawn)	x	53.3*
Cc1cccc(Cn2c(C)c(C)c(C)c2C(=O)Nc2ccc3c(c2)OCO3)c1	40.6	0.0
SMILES	mHTT-CaM PPI inh	Pf apPOL block
Cc1cc(C)c(O)c(N=Cc2ccc(Br)cc2)c1	35.0	-3.9
COc1ccc(C(=O)Nc2cc(Cl)c(OC)cc2OC)cc1	3.0	1.5
COc1ccccc1CCN1C(=O)CCC1(C)C(=O)NCc1ccccc1 (stereo not drawn)	-4.9	-2.8
COc1ccc(C)cc1NC(=O)c1c(C)nn(-c2ccccc2)c1Cl	-3.0	-1.8
COc1ccccc1NC(=O)c1cccc2nc3ccccc3nc12	45.7	-6.5
Cc1noc(C)c1CC(=O)N1CCN(c2ncnc3c2CCC3)CC1	-4.0	-4.0
O=C(Nc1nnc(Cc2ccc(F)cc2)o1)C1CCCC1	-10.7	-8.1
CC1CN(S(=O)(=O)c2ccc(C(=O)Nc3nnc(-c4ccno4)o3)cc2)CC(C)O1 (stereo not drawn)	41.6	19.0
CCC(=O)NC(c1ccc(Cl)cc1)c1cc(Cl)c2cccnc2c1O (stereo not drawn)	41.0	6.8
CCOC(=O)N1CCc2nn(CC(=O)Nc3ccccc3C(F)(F)F)c(=O)cc2C1	-2.1	-5.6
Cc1cc2n(n1)CCCN2C(=O)CCC(=O)NC1CCCCC1	-2.8	1.0
O=C(Nc1cccc(Cl)c1)c1ccc(F)c(S(=O)(=O)NCc2cccs2)c1	8.0	-6.5
COc1ccc(-c2ncc3c(n2)CCN(C(=O)c2cccc(Cl)c2)C3)cc1	-3.6	1.3
CCOc1ccc(NC2=CC(=NS(=O)(=O)c3ccc(OC)cc3)c3ccccc3C2=O)cc1	38.0	-0.5
CS(=O)(=O)NC1CC2CC1N(C(=O)Cc1c(F)cccc1Cl)C2 (stereo not drawn)	-1.8	-4.8
CC1CCN(Cc2cc(Cn3ccnc3)c3cccnc3c2O)CC1	100.0*	5.3
OC(COCCC12CC3CC(CC(C3)C1)C2)CN1CCN(Cc2ccccc2)CC1 (stereo not drawn)	56.6*	-1.4
O=C(Cc1ccc(F)cc1)Nc1nc(-c2ccccn2)cs1	85.1*	-8.2
Cc1ccc(C)c(CN2C(=O)NC3(CCN(C(=O)Cc4ccc(Cl)cc4)CC3)C2=O)c1	57.8*	-4.2
NC(=O)C1CCN(C2CC(=O)N(c3cccc(Cl)c3)C2=O)CC1 (stereo not drawn)	2.5	-4.7
Cc1ccc(-c2nc(N)sc2C)c(C)c1	7.8	-2.3
Cc1noc(-c2cccs2)c1C(=O)NCCc1ccc(F)cc1	-9.3	-6.6
COc1cc2c(cc1OC)C(COc1ccc(F)cc1)N(C(=O)Cc1ccc(F)cc1)CC2 (stereo not drawn)	61.0*	-2.8
CSc1ccc(N2CC(c3nnc(NC(=O)c4cccc(F)c4)o3)CC2=O)cc1 (stereo not drawn)	62.4*	-1.0
COCCCNC(=O)NCCC1CCN(C(=O)Nc2cccc(Cl)c2)CC1	0.1	-2.0
SMILES	mHTT-CaM PPI inh	Pf apPOL block
Cc1ccc2nc(NC(=O)CN3CCc4nc(NC(=O)C5CC5)sc4C3)sc2c1	40.1	-3.3
CCCCOc1ccccc1/C=C1\C(=O)Nc2ccc(Br)cc21	62.0*	3.1
COc1ccc(C2=C/C(=C/c3cccc(OC)c3OC)C(=O)O2)cc1	-8.0	4.2
COC(=O)c1cnn(-c2ccc(F)cc2F)c1C=NNC(=S)Nc1ccc(Cl)cc1	x	-13.2
COC(=O)c1ccc(NC(=O)CSc2nnc(-c3cccs3)n2-n2cccc2)cc1	1.7	-4.5
Cc1ccnc(NC(c2cccnc2)c2ccc3ccc(C)nc3c2O)c1 (stereo not drawn)	76.0*	-6.1
Cc1cc(C)nc(NC(=O)CCCOc2ccc(Cl)cc2C)n1	7.0	-2.8
Cc1cc(Nc2ccc(C(N)=O)cc2)nc(-n2nc(C)cc2C)n1	94.9*	3.5
O=S(=O)(c1ccc(Cl)c(S(=O)(=O)N2CCOCC2)c1)N1CCOCC1	-2.3	3.4
CCC1(C)N=C(c2ccc3c(c2)OCO3)CC(c2ccccc2O)N1 (stereo not drawn)	83.0*	-5.1
CCOc1ccc(C(=O)N2CCC(C(=O)NCCc3csc(C)n3)CC2)cc1	0.6	-1.1

From PubChem BioAssay
